The supplement of paper PMC8877412
Structures can show the parent of a compound that is named as a salt. ± gives the uncertainty stated by the source.

System: NCC-PMP1-C1
Assay: cell viability relative to DMSO control; higher = less growth inhibition
Settings: 10 µM; 72 h
Description: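 NCC-PMP1-C1 pseudomyxoma peritonei cells were seeded in 384-well plates coated with Matrigel and MEF (1e4 cells). Viability was read after 72 h by CCK-8 and expressed as % of the DMSO control, mean ± SD of duplicates.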

SMILES	cell viability [%]
C=CC[C@@H]1/C=C(\C)C[C@H](C)C[C@H](OC)[C@H]2O[C@@](O)(C(=O)C(=O)N3CCCC[C@H]3C(=O)O[C@H](/C(C)=C/[C@@H]3CC[C@@H](O)[C@H](OC)C3)[C@H](C)[C@@H](O)CC1=O)[C@H](C)C[C@@H]2OC [Tacrolimus (FK506)]	2.67 ± 1
O=C(c1ccc(OCCN2CCCCC2)cc1)c1c(-c2ccc(O)cc2)sc2cc(O)ccc12 [Raloxifene HCl]	92.9 ± 5.5
COc1cccc2c1C(=O)c1c(O)c3c(c(O)c1C2=O)C[C@@](O)(C(C)=O)C[C@@H]3O[C@H]1C[C@H](N)[C@H](O)[C@H](C)O1 [Daunorubicin HCl]	-1.33 ± 0.2
CCN(CC)CCNC(=O)c1c(C)[nH]c(/C=C2\C(=O)Nc3ccc(F)cc32)c1C [Sunitinib Malate]	50.6 ± 16
COc1cccc2c1C(=O)c1c(O)c3c(c(O)c1C2=O)C[C@@](O)(C(=O)CO)C[C@@H]3O[C@H]1C[C@H](N)[C@@H](O)[C@H](C)O1 [Epirubicin HCl]	3.6 ± 0.6
C#Cc1cccc(Nc2ncnc3cc(OCCOC)c(OCCOC)cc23)c1 [Erlotinib]	66.7 ± 5.8
COC(=O)c1ccc2c(C(=Nc3ccc(N(C)C(=O)CN4CCN(C)CC4)cc3)c3ccccc3)c(O)[nH]c2c1 [Nintedanib (BIBF 1120)]	23.9 ± 1.6
CN(C)C/C=C/C(=O)Nc1cc2c(Nc3ccc(F)c(Cl)c3)ncnc2cc1O[C@H]1CCOC1 [Afatinib (BIBW2992)]	12.4 ± 2.3
COc1cc2c(cc1O)CCN[C@]21CS[C@@H]2c3c(OC(C)=O)c(C)c4c(c3[C@H](COC1=O)N1[C@@H]2[C@H]2c3c(cc(C)c(OC)c3O)C[C@@H]([C@@H]1O)N2C)OCO4 [Trabectedin]	-0.842 ± 0.95
CC(=O)[C@]1(O)Cc2c(O)c3c(c(O)c2[C@@H](O[C@H]2C[C@H](N)[C@H](O)[C@H](C)O2)C1)C(=O)c1ccccc1C3=O [Idarubicin HCl]	4.26 ± 0.73
O=C(O)C1=CO[C@@H](O[C@@H]2O[C@H](CO)[C@@H](O)[C@H](O)[C@H]2O)[C@@H]2C(CO)=CC[C@H]12 [Geniposidic acid]	97.1 ± 2.2
Nc1nc(Cl)nc2c1ncn2[C@H]1C[C@H](O)[C@@H](CO)O1 [Cladribine]	97.8 ± 1.1
CNC(=O)c1cc(Oc2ccc(NC(=O)Nc3ccc(Cl)c(C(F)(F)F)c3)cc2)ccn1 [Sorafenib Tosylate]	148 ± 14
Nc1[nH]cnc2ncnc1-2 [Adenine HCl]	108 ± 25
CN(C)C/C=C/C(=O)Nc1cc2c(Nc3ccc(F)c(Cl)c3)ncnc2cc1O[C@H]1CCOC1 [Afatinib (BIBW2992) Dimaleate]	29.3 ± 2.4
COc1cc2c(cc1O)CC[C@@H]1[C@@H]2CC[C@]2(C)[C@@H](O)CC[C@@H]12 [2-Methoxyestradiol (2-MeOE2)]	98 ± 4
Nc1cc(C(Cl)=C(Cl)Cl)c(S(N)(=O)=O)cc1S(N)(=O)=O [Clorsulon]	117 ± 9.7
COc1cc2nccc(Oc3ccc(NC(=O)C4(C(=O)Nc5ccc(F)cc5)CC4)cc3)c2cc1OC [Cabozantinib malate (XL184)]	52.5 ± 6.2
CO[C@H](C(=O)[C@@H](O)[C@@H](C)O)[C@@H]1Cc2cc3cc(O[C@H]4C[C@@H](O[C@H]5C[C@@H](O)[C@H](O)[C@@H](C)O5)[C@H](O)[C@@H](C)O4)c(C)c(O)c3c(O)c2C(=O)[C@H]1O[C@H]1C[C@@H](O[C@H]2C[C@@H](O[C@H]3C[C@](C)(O)[C@H](O)[C@@H](C)O3)[C@H](O)[C@@H](C)O2)[C@H](O)[C@@H](C)O1 [Mithramycin A]	7.11 ± 5.3
FC(F)(F)c1ccc(CNc2ccc(Cc3c[nH]c4ncc(Cl)cc34)cn2)cn1 [Pexidartinib (PLX3397)]	63.2 ± 6
COc1cc([C@@H]2c3cc4c(cc3[C@@H](O[C@@H]3O[C@@H]5CO[C@@H](C)O[C@H]5[C@H](O)[C@H]3O)[C@H]3COC(=O)[C@H]23)OCO4)cc(OC)c1O [Etoposide]	61.1 ± 1.9
Cc1ccc(NC(=O)c2ccc(CN3CCN(C)CC3)cc2)cc1Nc1nccc(-c2cccnc2)n1 [Imatinib Mesylate (STI571)]	75.2 ± 4.4
CC(C)c1nc(CN(C)C(=O)N[C@@H](CCN2CCOCC2)C(=O)N[C@H](CC[C@H](Cc2ccccc2)NC(=O)OCc2cncs2)Cc2ccccc2)cs1 [Cobicistat (GS-9350)]	83.8 ± 3.1
